The results in this text go back to PubChem BioAssay (Tox21).

The nature of experiment [1]: A CellTox Green Cytotoxicity Assay to monitor cytotoxicity in HEK293 cells - 32 hour (AID 1224881). Further: nearly all actives have a fitted effect of over 40% in size. Further: potency means the concentration at half of the fitted maximal effect. In a few lines: (§1)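 Each value comes from one timepoint of a single continuous run in which HEK293 cells with CellTox Green were exposed to compound for up to 40 h at 37 C, dye fluorescence rising with cell death.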
A short description of experiment [2]: A CellTox Green Cytotoxicity Assay to monitor cytotoxicity in HepG2 cells - 0 hour (AID 1224882). Further: nearly all actives have a fitted effect of over 35% in size. In a few lines: (§2)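 Continuous culture of HepG2 cells with a membrane-impermeant DNA dye; rising fluorescence marks dead cells. Compound exposure lasted up to 40 h at 37 C, with reads every 8 h from 0 h.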
Experiment [3] is described as follows: A CellTox Green Cytotoxicity Assay to monitor cytotoxicity in HepG2 cells - 32 hour (AID 1224883). Further: nearly all actives have a fitted effect of over 50% in size. In short, it runs like this:
as §2

Experiment [4] can be described thus: A CellTox Green Cytotoxicity Assay to monitor cytotoxicity in HEK293 cells - 8 hour (AID 1224884). Further: nearly all actives have a fitted effect of over 35% in size. In short, it runs like this:
as §1

Experiment [5] can be described thus: qHTS RealTime-Glo MT Cell Viability Assay in HepG2 cells - 16 hour (AID 1224885). Further: nearly all actives have a fitted effect of over 50% in size. In short, it runs like this:
(§3)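 HepG2 suspension premixed with RealTime-Glo reagents is plated at 600 cells per well and left 5 h at 37 C/5% CO2. Compounds in DMSO then go in, and bioluminescence reflecting viable cell number is recorded over 40 h.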
In general terms: qHTS replaces the single test concentration by a dilution series.

Experiment [6] can be described thus: qHTS RealTime-Glo MT Cell Viability Assay in HEK293 cells - 24 hour (AID 1224886). Further: top concentration of the series differs between compounds; nearly all actives have a fitted effect of over 50% in size. In short, it runs like this:
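Reads taken at 0, 8, 16, 24, 32 and 40 h from the same wells. HEK293 cells (600/well) carried RealTime-Glo reagents from seeding, with compound added after a 5 h settle at 37 C.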

Experiment [7] in a line: qHTS RealTime-Glo MT Cell Viability Assay in HEK293 cells - 8 hour (AID 1224887). Further: top concentration of the series differs between compounds; nearly all actives have a fitted effect of over 50% in size. In short, it runs like this:
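qHTS format; HEK293 cells with NanoLuc/prosubstrate reagent, 37 C/5% CO2 for 5 h pre-dosing; compounds 23 nL in DMSO; luminescence at each time point reflects viable cells.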

The nature of experiment [8]: A CellTox Green Cytotoxicity Assay to monitor cytotoxicity in HEK293 cells - 16 hour (AID 1224888). Further: nearly all actives have a fitted effect of over 35% in size. In a few lines: as §1
Experiment [9] can be described thus: qHTS RealTime-Glo MT Cell Viability Assay in HepG2 cells - 0 hour (AID 1224889). Further: nearly all actives have a fitted effect of over 50% in size. Further: potency means the concentration at half of the fitted maximal effect. In a few lines: as §3
A short description of experiment [10]: A CellTox Green Cytotoxicity Assay to monitor cytotoxicity in HepG2 cells - 8 hour (AID 1224890). Further: nearly all actives have a fitted effect of over 45% in size. In short, it runs like this: as §2

Records with an inconclusive call do not appear. The source made the active and inactive calls. The call rests on the fitted dose curve; in most records, active means well fitted curve in the direction sought with a large enough effect in the repeat runs; inconclusive means weak or mixed curves; inactive means no such curve, though single readings can be large; an effect the other way counts as inactive or inconclusive.

On to `COc1ccccc1Oc1c(NS(=O)(=O)c2ccc(C(C)(C)C)cc2)nc(-c2ncccn2)nc1OCCO`, for which the Potency result in [1], in experiment [2], in [3], in experiment [4], in experiment [5] and in [6] was “inactive” each time. The Potency result in experiment [7], in experiment [8], in experiment [9] and in experiment [10] was “inactive” each time.

On to `O=C1CCCCCCCCCCOCCCCO1`, for which, in experiment [1], the Potency was 49 µM (active). Further, the Potency entry in [2], in [3], in experiment [4], in [5], in experiment [6] and in experiment [7] was “inactive” throughout. Also, the Potency entry in experiment [8], in [9] and in [10] was “inactive” each time.

As to `CCCCC(CC)CN` (stereo not drawn), the Potency entry in experiment [1], in experiment [2], in [3], in [4], in [5] and in experiment [6] was “inactive” in each case. For the same compound, the Potency result in experiment [7], in [8], in [9] and in experiment [10] was “inactive” throughout.

Take `Cc1cccc(N(C)C(=S)Oc2ccc3c(c2)CCC3)c1`: the Potency result in experiment [1], in experiment [2], in [3], in experiment [4], in experiment [5] and in experiment [6] was “inactive” throughout. Also, the Potency result in experiment [7], in experiment [8], in [9] and in experiment [10] was “inactive” in each case.

Turning to `O=C(O)CCC(=O)C(=O)O`, the Potency entry in [1], in experiment [2], in [3], in experiment [4], in experiment [5] and in [6] was “inactive” in each case. In addition, the Potency entry in [7], in experiment [8], in [9] and in [10] was “inactive” throughout.

Turning to `CC(CO)CO`, the Potency result in experiment [1], in [2], in experiment [3], in experiment [4], in [5] and in experiment [6] was “inactive” throughout. Besides, the Potency result in [7], in [8], in [9] and in [10] was “inactive” each time.

Consider `C[C@@]12CCC[C@H]1[C@@H]1CC[C@H]3C[C@@H](O)CC[C@]3(C)[C@H]1CC2`, for which the Potency result in experiment [1], in experiment [2], in [3], in experiment [4], in experiment [5] and in experiment [6] was “inactive” in each case. Moreover, the Potency entry in experiment [7], in [8], in experiment [9] and in experiment [10] was “inactive” throughout.

For `CCCCCC[C@@H](O)C/C=C\CCCCCCCC(=O)O`, the Potency entry in experiment [1], in experiment [2], in experiment [3], in experiment [4], in [5] and in experiment [6] was “inactive” throughout. The Potency entry in experiment [7], in experiment [8], in experiment [9] and in experiment [10] was “inactive” in each case.

For the compound `CCCCCCCCOc1ccc(C(=O)O)cc1`, the Potency result in [1], in experiment [2], in experiment [3], in experiment [4], in experiment [5] and in experiment [6] was “inactive” in each case. Besides, the Potency result in experiment [7], in experiment [8], in [9] and in experiment [10] was “inactive” each time.

As to `CC(C)Nc1cccnc1N1CCN(C(=O)c2cc3cc(NS(C)(=O)=O)ccc3[nH]2)CC1`, the Potency result in [1], in experiment [2], in [3], in experiment [4], in experiment [5] and in experiment [6] was “inactive” each time. The Potency result in experiment [7], in experiment [8] and in experiment [10] was “inactive” throughout. Moreover, the Potency in [9] was 3.38 µM (active).

As for `Cc1ccco1`, the Potency entry in experiment [1], in experiment [2], in [3], in experiment [4], in experiment [5] and in experiment [6] was “inactive” throughout. Moreover, the Potency result in experiment [7], in experiment [8], in [9] and in experiment [10] was “inactive” throughout.

`CN1CC(=O)N2[C@H](c3ccc4c(c3)OCO4)c3[nH]c4ccccc4c3C[C@@H]2C1=O`: the Potency entry in experiment [1], in [2], in [3], in experiment [4], in experiment [5] and in experiment [6] was “inactive” throughout. In addition, the Potency result in experiment [7], in experiment [8], in experiment [9] and in experiment [10] was “inactive” each time.

Consider `CCCCCCCCCCC(=O)O`, for which the Potency entry in experiment [1], in [2], in experiment [3], in experiment [4], in experiment [5] and in experiment [6] was “inactive” throughout. In addition, the Potency entry in experiment [7], in [8], in experiment [9] and in experiment [10] was “inactive” each time.

As for `C=C1c2cccc(O)c2C(O)=C2C(=O)[C@]3(O)C(O)=C(C(N)=O)C(=O)[C@@H](N(C)C)[C@@H]3[C@@H](O)[C@H]12`, the Potency entry in [1], in experiment [2], in experiment [3], in experiment [4], in experiment [5] and in experiment [6] was “inactive” throughout. In addition, the Potency result in experiment [7], in experiment [8], in experiment [9] and in experiment [10] was “inactive” each time.

On to `CCCCN(CCCC)C(C(N)=O)c1ccc(OC)cc1` (stereo not drawn), for which the Potency result in [1], in [2], in experiment [3], in [4], in experiment [5] and in experiment [6] was “inactive” throughout. For the same compound, the Potency entry in experiment [7], in experiment [8], in experiment [9] and in [10] was “inactive” each time.

Consider `c1ccc(C[n+]2cccc3ccccc32)cc1`, for which the Potency result in [1], in [2], in [3], in experiment [4], in experiment [5] and in experiment [6] was “inactive” each time. Besides, the Potency entry in experiment [7], in experiment [8], in experiment [9] and in experiment [10] was “inactive” throughout.

As for `CC1(C)[C@H](C(=O)O)N2C(=O)C[C@H]2S1(=O)=O`, the Potency entry in experiment [1], in [2], in [3], in experiment [4], in experiment [5] and in experiment [6] was “inactive” throughout. Also, the Potency result in [7], in [8], in experiment [9] and in [10] was “inactive” each time.

For `CC(=O)c1ccc([N+](=O)[O-])cc1`, the Potency entry in experiment [1], in experiment [2], in [3], in [4], in experiment [5] and in experiment [6] was “inactive” each time. The Potency result in experiment [7], in [8] and in experiment [10] was “inactive” throughout.

Take `CCC1(CO)COCOC1`: the Potency result in experiment [1], in experiment [2], in experiment [3], in experiment [4], in experiment [5] and in experiment [6] was “inactive” each time. For the same compound, the Potency entry in experiment [7], in experiment [8], in [9] and in [10] was “inactive” throughout.

Turning to `CCCCN(CCN(CCCC)C(=O)N1CCOCC1)C(=O)N1CCOCC1`, the Potency result in experiment [1], in experiment [2], in experiment [3], in experiment [4], in experiment [5] and in experiment [6] was “inactive” throughout. In addition, the Potency entry in [7], in experiment [8], in experiment [9] and in [10] was “inactive” in each case.

As to `C=C(C)C(=O)OCCOCCOC(=O)C(=C)C`, the Potency entry in experiment [1], in experiment [2], in [3], in [4], in [5] and in experiment [6] was “inactive” throughout. The Potency result in experiment [7], in experiment [8], in experiment [9] and in experiment [10] was “inactive” each time.

With `CCCCCCCC/C=C\CCCCCCCCO`, the Potency entry in experiment [1], in experiment [2], in [3], in [4], in experiment [5] and in experiment [6] was “inactive” throughout. Further, the Potency result in [7], in [8], in experiment [9] and in experiment [10] was “inactive” throughout.

Take `CCn1cc(C(=O)O)c(=O)c2cc(F)c(N3CCNCC3)cc21`: the Potency entry in [1], in experiment [2], in [3], in [4], in experiment [5] and in [6] was “inactive” in each case. In addition, the Potency entry in experiment [7], in experiment [8], in [9] and in experiment [10] was “inactive” throughout.

As for `CCC1CO1` (stereo not drawn), the Potency entry in experiment [1], in [2], in [3], in [4], in [5] and in experiment [6] was “inactive” in each case. The Potency entry in experiment [7], in experiment [8] and in [10] was “inactive” throughout.
